PubChem BioAssay

Legend:
[1] = tested on: Human papillomavirus type 1a protein E7 (residues 44-93); test: small molecules binding HPV E7 44-93 – biochemical, small-molecule microarray, residues 44-93, 635 nm fluorescence, primary screen (AID 1108); details: fluorescence 635 nm, higher = more signal;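 note: E7 fragment applied at 1 µg/mL in TBST for 1 h at 4 C; score combines spot fluorescence with its signal to noise ratio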
[2] = hepatitis C replication reporter changes, two-sided – Huh7 cells, luciferase reporter, HCV replication inhibitor project, primary screen (AID 1109); details: Huh7 HCV replicon luciferase reporter, 48 h; higher = more signal;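 note: huh7 hepatoma cells harbouring a luciferase neomycin HCV replicon reporter; luciferase luminescence as measure of HCV replicon replication; test concentration not given here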
[3] = target: Left-right determination factor 2 (Homo sapiens) (UniProt O00292); test: small molecules binding LEFTY2 protein – biochemical, small-molecule microarray, 635 nm fluorescence scan, primary screen (AID 1110); details: higher = more signal
[4] = target: Calmodulin-1 (Homo sapiens) (UniProt P0DP23); test: small molecules binding calmodulin-1 with EGTA – biochemical, small-molecule microarray, Cy5-labelled CALM1, profiling panel (AID 1111); details: Cy5-CALM1 binding fluorescence, higher = more signal;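 note: labelled calmodulin applied in Tris saline Tween buffer holding calcium plus EGTA and DTT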
[5] = target: Calmodulin-1 (Homo sapiens) (UniProt P0DP23); test: small molecules binding Ca-loaded calmodulin-1 – biochemical, small-molecule microarray, Cy5-labelled CALM1, plus calcium, artefact control for SMM control-protein annotation, profiling panel (AID 1112); details: Cy5-CALM1 binding fluorescence, higher = more signal;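 note: score merges spot fluorescence with signal to noise from triplicate slides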
[6] = probe aWnt5a binding to arrayed compounds – biochemical, biotinylated probe, 635/667 nm fluorescence, primary screen (AID 1113); details: small-molecule microarray, higher = more signal;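 note: score merges 667 nm fluorescence intensity with signal-to-noise per printed feature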
[7] = probe aShh binding to arrayed compounds – biochemical, biotinylated probe, 635/667 nm fluorescence, primary screen (AID 1114); details: small-molecule microarray, higher = more signal;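 note: probe is biotin-labelled aShh protein from a stem cell growth factor screen; measures binding of labelled protein to compounds printed on the slide; score merges feature fluorescence at 667 nm with signal-to-noise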
[8] = probe aNog binding to arrayed compounds – biochemical, biotinylated probe, 635/667 nm fluorescence, primary screen (AID 1115); details: small-molecule microarray, higher = more signal;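 note: probe is biotinylated aNog protein used at 0.15 µg/mL for 1 h at 4 C; z-score combines 667 nm fluorescence of each spot with its signal to noise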
[9] = target: Torsin-1A-interacting protein 1 (Homo sapiens) (UniProt Q5JTV8); test: compound microarray binding of lysate hLAP1 – cell lysate, small-molecule microarray, COS7 lysate, 635/667 nm fluorescence, primary screen (AID 1116); details: 635 nm fluorescence, higher = more signal
[10] = target: Alpha-bungarotoxin (Bungarus multicinctus) (UniProt P60615); test: compounds binding labelled alpha-BTX control protein – biochemical, small-molecule microarray, Alexa647 label, 635/667 nm fluorescence, artefact control for SMM control protein annotation, profiling panel (AID 1117); details: alpha-BTX-A647 binding fluorescence, higher = more signal
Sequence of Alpha-bungarotoxin (Bungarus multicinctus) (P60615 whole entry, looked up): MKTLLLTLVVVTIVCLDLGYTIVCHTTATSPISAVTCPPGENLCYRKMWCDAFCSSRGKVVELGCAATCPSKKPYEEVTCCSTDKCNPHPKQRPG

Sequence of Torsin-1A-interacting protein 1 (Homo sapiens) (Q5JTV8 whole entry, looked up): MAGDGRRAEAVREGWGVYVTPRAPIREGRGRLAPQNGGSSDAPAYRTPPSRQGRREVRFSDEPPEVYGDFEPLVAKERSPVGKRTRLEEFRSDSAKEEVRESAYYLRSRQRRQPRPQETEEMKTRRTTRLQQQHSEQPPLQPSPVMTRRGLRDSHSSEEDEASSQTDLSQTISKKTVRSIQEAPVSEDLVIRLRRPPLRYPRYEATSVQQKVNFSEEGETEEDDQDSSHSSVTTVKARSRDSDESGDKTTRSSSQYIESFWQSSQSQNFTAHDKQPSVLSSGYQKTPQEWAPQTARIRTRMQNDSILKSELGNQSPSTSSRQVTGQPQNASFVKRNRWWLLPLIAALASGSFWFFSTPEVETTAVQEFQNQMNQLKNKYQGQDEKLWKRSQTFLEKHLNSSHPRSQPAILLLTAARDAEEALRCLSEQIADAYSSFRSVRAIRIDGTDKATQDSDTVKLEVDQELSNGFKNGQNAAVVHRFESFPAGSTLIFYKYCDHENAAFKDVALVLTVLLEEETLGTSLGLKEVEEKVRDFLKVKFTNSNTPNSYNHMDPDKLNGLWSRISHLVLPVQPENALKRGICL
Sequence of Left-right determination factor 2 (Homo sapiens) (O00292 whole entry, looked up): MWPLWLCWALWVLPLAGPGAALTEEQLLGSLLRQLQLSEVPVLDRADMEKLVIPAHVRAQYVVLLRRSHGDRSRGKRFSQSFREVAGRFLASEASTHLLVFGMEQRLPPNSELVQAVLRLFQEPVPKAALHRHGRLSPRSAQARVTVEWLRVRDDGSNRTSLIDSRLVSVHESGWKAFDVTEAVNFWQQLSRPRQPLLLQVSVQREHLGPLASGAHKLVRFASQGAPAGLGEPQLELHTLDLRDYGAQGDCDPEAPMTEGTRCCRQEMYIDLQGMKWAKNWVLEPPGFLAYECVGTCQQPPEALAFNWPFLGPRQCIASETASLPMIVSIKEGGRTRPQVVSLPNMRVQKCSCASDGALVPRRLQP

Row | SMILES | composite z-score [1] | z-score [2] | composite z-score [3] | composite z-score [4] | composite z-score [5] | composite z-score [6] | composite z-score [7] | composite z-score [8] | composite z-score [9] | composite z-score [10]
1 | COc1cc(CO)cc(I)c1O[C@H]1C=C(C(=O)NCCO)C[C@@H](NC[C@@H]2CCCO2)[C@@H]1O | 1.33 | -0.695 | 0.187 | -0.0113 | -0.732 | -0.096 | -0.304 | -0.267 | 1.13 | 0.693
2 | O=C1OCCC=C[C@H]2OC34C=CCN(Cn5nnc6ccccc65)C(=O)[C@H]3N(CCO)C(=O)[C@@H]4C12 (stereo not given in full) | -1.59 | -0.772 | -2.07 | -0.4 | 0.262 | -0.252 | -0.262 | 0.328 | -0.618 | 1.1
3 | CCCCC(=C=CC[C@@H](O)c1ccc(CO)o1)CCO | 0.378 | -0.379 | 0.38 | -0.111 | -0.641 | -0.0462 | 0.365 | -0.158 | 0.148 | -0.168
4 | CO[C@H]1O[C@H](CO)[C@@H](OC(=O)Nc2cccc(F)c2)[C@H](OC(=O)Nc2ccccc2)[C@H]1OC(=O)Nc1ccccc1 | 1.52 | -3.16 | 0.238 | 0.183 | -0.467 | -0.0222 | 0.536 | 0.919 | 1.29 | 1.53
5 | O=C(NC1CC1)[C@@H]1c2ccccc2C(=O)N(C2Cc3ccccc3C2)[C@H]1c1ccc(CO)cc1 | 1.32 | -0.865 | 0.716 | -0.199 | -0.253 | -0.0512 | -0.457 | -0.608 | 0.599 | 0.154
6 | O=C1C2C=CC(C(O)c3c(F)cccc3Cl)N(Nc3ccccc3F)C2C(=O)N1c1ccccc1 (stereo not given) | 1.43 | -0.665 | -0.165 | 1.24 | 0.265 | 0.0136 | 0.701 | 0.933 | 1.43 | 0.543
7 | CO[C@H]1O[C@H](CO)[C@@H](OC(=O)Nc2ccc(Oc3ccccc3)cc2)[C@H](OC(=O)Nc2ccc3c(c2)OCO3)[C@@H]1OC(=O)Nc1ccc2c(c1)OCO2 | 0.794 | 0.166 | 0.627 | 1.15 | -0.23 | 0.0374 | 0.246 | 0.565 | 1.37 | 1.26
8 | O=C1O[C@@H](c2ccccc2)[C@@H](c2ccccc2)N2[C@@H](c3ccccc3OCCO)[C@]3(C(=O)Nc4ccccc43)[C@@H](C(=O)O)[C@H]12 | 1.32 | -0.73 | -0.0445 | 0.995 | -0.842 | -0.0924 | -0.229 | -0.18 | 0.584 | 1.04
9 | CC(C)CN1C(=O)[C@@]2(c3ccc([N+](=O)[O-])cc3)CC(=O)N(C3CCCCC3)[C@@H]2c2ccc(CO)cc21 | -1.25 | -0.707 | -1.69 | -0.311 | -0.0449 | -0.208 | -0.33 | -0.181 | -0.803 | 0.547
10 | COCCOC(=O)N1C(=O)[C@@]2(c3ccccc31)[C@H](C(=O)N1CCc3cc(OC)c(OC)cc3C1)[C@H]1C(=O)O[C@H](c3ccccc3)[C@H](c3ccccc3)N1[C@@H]2c1ccc(O)cc1 | 1.13 | -0.515 | 0.337 | 1.38 | 0.116 | -0.0125 | -0.0769 | 0.511 | 1.94 | 1.65
11 | [N-]=[N+]=NCc1ccccc1[C@H]1OC(c2ccc(OCCCO)cc2)=N[C@@]1(Cc1ccccc1)C(=O)N1CCCCC1 | 1.37 | -2.55 | 0.198 | 1.23 | 0.0298 | 0.195 | -0.0243 | -0.768 | 0.249 | 1.43
12 | CCCCCCCCCCC(O)C1C=CC2C(=O)NC(=O)C2N1Nc1ccc(Cl)cc1Cl (stereo not given) | 0.732 | -1.26 | -1.67 | 1.21 | 1.21 | -0.122 | -0.138 | 1.07 | 0.345 | -0.133
13 | COc1ccc(C(O)C2C=CC3C(=O)N(C)C(=O)C3N2N(c2ccccc2)c2ccccc2)c2ccccc12 (stereo not given) | -0.452 | 0.352 | 0.0468 | -0.078 | -0.511 | 0.0328 | -0.0011 | 0.0984 | 1.68 | 0.429
14 | CC1CC/C=C\[C@H]2OC34C=CCN(c5ccc6ccccc6c5)C(=O)[C@H]3N(CCO)C(=O)[C@@H]4C2C(=O)O1 (stereo not given in full) | -0.619 | -0.626 | -2.09 | -0.832 | -0.202 | -0.205 | 0.192 | 0.831 | 3.26 | -1.01
15 | COc1ccc([Si](C)(C)[C@@H]2[C@@H](CCO)O[C@]3(C(=O)N(Cc4cccc(N5CCOC5=O)c4)c4ccccc43)[C@H]2C)cc1 | 0.542 | -4.17 | 0.133 | 1.37 | 0.924 | -0.0704 | 0.0756 | 0.36 | 0.412 | 1.32
16 | COc1cc2c(cc1O)C=[N+](Cc1cc3c(cc1Br)OCO3)CC2 | -0.411 | -0.537 | -0.678 | -1.01 | -0.0978 | -0.16 | -0.16 | -0.492 | -0.479 | -2.64
17 | CC(=O)NCCCC[C@@H]1NC(=O)[C@H]2C[C@@H](C(=O)O)[C@@H](c3ccc(O)cc3)N2C1=O | 1.12 | -3.1 | 1.08 | 0.192 | -0.548 | 0.0825 | 0.108 | 0.005 | 0.0682 | 0.626
18 | O=C(CS)NCCCCCNC(=O)[C@H]1C[C@H]2C(=O)NCC(=O)N2[C@H]1c1cccc(OCCO)c1 | -1.02 | 1.34 | -0.356 | -0.213 | 0.787 | -0.152 | 0.294 | -0.311 | -0.631 | 0.854
